The supplement of paper PMC10849652
Targets with a hit are over-represented here; the source holds about 8,800 in all. About 0.5% of all pairs of compound and target were hits. Values without a mark were called inactive.

Tests used:
Test in all cases: log2 fold change, soluble protein after heating vs DMSO (PISA); higher = thermal stabilisation; K562 lysate, 10 uM; active = over 0.2 and 3.5 SD of the protein, either way, in both replicates (recomputed)
ibrutinib = compound: C=CC(=O)N1CCC[C@@H](n2nc(-c3ccc(Oc4ccccc4)cc3)c3c(N)ncnc32)C1 [ibrutinib]
In short: (§1)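 K562 pellets were dounce-homogenised in PBS pH 7.4 containing 1 mM MgCl2, and the crude extract, at 1 mg/mL protein, was exposed to 10 μM compound for 30 min. Aliquots were heated for 3 min across 48°C-58°C, pooled, brought to 0.5% NP-40 at 4°C and spun at 21,000xg for 90 min, with the supernatant taken as soluble protein. TMTpro 16plex LC-MS/MS with equalised channel sums quantified that protein. Values are log-two fold changes in thermal stability relative to solvent controls, taken from duplicates.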

[1] = compound: CC(=O)c1cnc2ccc(-c3cc(Cl)c(O)c(Cl)c3)nc2c1N[C@H]1CC[C@H](CN(C)C)CC1
In short: as §1

ralimetinib = compound: CC(C)(C)Cn1c(N)nc2ccc(-c3[nH]c(C(C)(C)C)nc3-c3ccc(F)cc3)nc21 [ralimetinib]
In short: as §1

[2] = compound: CC(C)(O)CC(=O)NCCn1ccc2ncnc(Nc3ccc(Oc4cccc(C(F)(F)F)c4)c(Cl)c3)c21
In short: as §1

[3] = compound: CC(C)C1=C2N=C(C=C(N2N=C1)NCC3=CC=CC=C3)NCCCCCCN
In short: as §1

[4] = compound: CC1=C(C(CC(=O)N1)C2=CC=C(C=C2)C(F)(F)F)C(=O)NC3=C(C=C4C(=C3)C=NN4)F
In short: as §1

[5] = compound: CC1=C(C2=C(C=C1)C(=O)C3=CC=CC=C3N2CCCN)C
In short: as §1

[6] = compound: CC1=C(C=C(C=C1)NC(=O)C2=CC(=CC=C2)C(C)(C)C#N)NC3=CC4=C(C=C3)N=CN(C4=O)C
In short: as §1

[7] = compound: CC1=C(C=C(C=C1)NC(=O)C2=CC(=CC=C2)N(C)C)NC(=O)C3=CC=C(C=C3)O
In short: as §1

[8] = compound: CC1=CC=C(C=C1)SC2=C3C=C(SC3=CN=C2)C(=O)N
In short: as §1

Chain of UniProt P21953 (P21953 whole entry, looked up): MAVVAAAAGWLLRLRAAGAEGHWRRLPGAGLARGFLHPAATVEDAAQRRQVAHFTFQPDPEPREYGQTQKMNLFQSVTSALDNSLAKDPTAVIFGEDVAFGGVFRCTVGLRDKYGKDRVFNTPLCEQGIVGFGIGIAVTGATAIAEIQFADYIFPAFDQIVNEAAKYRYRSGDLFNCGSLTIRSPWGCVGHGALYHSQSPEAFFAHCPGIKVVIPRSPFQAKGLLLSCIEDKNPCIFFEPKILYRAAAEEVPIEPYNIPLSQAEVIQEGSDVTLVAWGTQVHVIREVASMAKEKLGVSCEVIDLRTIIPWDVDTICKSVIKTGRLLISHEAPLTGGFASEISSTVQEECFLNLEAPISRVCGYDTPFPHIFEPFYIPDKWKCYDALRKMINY
Chain of UniProt Q6P1S2 (Q6P1S2 whole entry, looked up): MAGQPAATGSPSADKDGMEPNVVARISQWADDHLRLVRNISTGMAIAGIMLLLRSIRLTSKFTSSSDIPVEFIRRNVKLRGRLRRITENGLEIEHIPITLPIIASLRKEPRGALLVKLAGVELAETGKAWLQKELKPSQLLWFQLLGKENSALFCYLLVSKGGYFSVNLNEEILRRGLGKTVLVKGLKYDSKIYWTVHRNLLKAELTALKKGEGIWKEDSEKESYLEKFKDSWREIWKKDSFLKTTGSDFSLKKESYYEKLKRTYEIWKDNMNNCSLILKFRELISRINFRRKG
Chain of UniProt O95319 (O95319 whole entry, looked up): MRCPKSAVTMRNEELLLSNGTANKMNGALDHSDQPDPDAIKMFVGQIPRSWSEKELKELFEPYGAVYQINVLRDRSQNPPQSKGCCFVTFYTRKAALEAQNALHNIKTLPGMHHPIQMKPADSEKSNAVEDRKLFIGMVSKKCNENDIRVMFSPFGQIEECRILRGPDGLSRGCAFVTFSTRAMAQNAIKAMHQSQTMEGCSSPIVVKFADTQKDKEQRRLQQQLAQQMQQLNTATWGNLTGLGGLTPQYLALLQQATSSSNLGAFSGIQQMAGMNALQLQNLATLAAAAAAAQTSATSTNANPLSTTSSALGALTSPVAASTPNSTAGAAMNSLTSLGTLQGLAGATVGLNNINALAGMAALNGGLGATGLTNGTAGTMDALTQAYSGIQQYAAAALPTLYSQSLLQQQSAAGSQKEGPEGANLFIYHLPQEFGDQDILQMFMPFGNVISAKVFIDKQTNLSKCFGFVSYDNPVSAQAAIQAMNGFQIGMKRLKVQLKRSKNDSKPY
Chain of UniProt P06493 (P06493 whole entry, looked up): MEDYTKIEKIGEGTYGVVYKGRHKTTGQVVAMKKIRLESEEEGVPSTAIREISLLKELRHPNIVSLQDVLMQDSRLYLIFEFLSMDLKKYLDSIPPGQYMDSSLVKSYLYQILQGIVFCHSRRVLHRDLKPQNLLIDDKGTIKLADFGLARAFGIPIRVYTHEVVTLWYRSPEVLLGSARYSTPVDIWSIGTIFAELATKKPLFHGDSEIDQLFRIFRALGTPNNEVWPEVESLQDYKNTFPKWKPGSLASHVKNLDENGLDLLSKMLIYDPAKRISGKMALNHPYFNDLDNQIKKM
Chain of UniProt P55212 (P55212 whole entry, looked up): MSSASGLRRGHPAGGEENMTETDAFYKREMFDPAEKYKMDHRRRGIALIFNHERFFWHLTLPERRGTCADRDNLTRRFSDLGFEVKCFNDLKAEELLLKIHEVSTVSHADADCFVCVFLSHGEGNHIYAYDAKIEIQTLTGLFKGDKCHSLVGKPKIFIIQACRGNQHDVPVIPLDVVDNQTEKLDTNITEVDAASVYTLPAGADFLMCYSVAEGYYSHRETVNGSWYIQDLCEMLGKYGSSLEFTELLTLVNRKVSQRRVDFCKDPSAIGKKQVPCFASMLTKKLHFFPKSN
Chain of UniProt O43709 (O43709 whole entry, looked up): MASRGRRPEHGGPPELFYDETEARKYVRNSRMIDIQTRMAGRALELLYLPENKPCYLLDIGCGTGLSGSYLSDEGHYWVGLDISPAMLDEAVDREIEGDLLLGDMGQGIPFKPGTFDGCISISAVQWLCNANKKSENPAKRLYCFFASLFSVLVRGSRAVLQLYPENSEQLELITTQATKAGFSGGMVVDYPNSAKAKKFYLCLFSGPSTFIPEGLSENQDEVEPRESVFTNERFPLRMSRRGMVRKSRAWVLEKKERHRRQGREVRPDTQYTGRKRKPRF
Chain of UniProt Q86WR0 (Q86WR0 whole entry, looked up): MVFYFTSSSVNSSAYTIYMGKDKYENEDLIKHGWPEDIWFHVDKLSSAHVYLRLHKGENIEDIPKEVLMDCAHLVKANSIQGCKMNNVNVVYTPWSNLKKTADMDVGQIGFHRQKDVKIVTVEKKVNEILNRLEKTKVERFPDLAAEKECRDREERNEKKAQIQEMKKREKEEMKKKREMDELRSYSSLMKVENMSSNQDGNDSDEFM
Chain of UniProt Q9Y4P1 (Q9Y4P1 whole entry, looked up): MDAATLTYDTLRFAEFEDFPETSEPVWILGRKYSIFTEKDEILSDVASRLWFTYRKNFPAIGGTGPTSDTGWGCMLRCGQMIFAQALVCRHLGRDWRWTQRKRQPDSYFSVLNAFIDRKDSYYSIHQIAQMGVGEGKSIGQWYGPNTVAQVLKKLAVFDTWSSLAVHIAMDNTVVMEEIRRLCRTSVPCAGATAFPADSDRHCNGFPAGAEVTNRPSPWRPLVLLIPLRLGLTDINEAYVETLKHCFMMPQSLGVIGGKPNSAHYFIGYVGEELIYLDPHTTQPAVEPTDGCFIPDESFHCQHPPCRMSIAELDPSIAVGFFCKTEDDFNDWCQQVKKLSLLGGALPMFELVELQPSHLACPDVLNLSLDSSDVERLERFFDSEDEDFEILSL
Chain of UniProt O60566 (O60566 whole entry, looked up): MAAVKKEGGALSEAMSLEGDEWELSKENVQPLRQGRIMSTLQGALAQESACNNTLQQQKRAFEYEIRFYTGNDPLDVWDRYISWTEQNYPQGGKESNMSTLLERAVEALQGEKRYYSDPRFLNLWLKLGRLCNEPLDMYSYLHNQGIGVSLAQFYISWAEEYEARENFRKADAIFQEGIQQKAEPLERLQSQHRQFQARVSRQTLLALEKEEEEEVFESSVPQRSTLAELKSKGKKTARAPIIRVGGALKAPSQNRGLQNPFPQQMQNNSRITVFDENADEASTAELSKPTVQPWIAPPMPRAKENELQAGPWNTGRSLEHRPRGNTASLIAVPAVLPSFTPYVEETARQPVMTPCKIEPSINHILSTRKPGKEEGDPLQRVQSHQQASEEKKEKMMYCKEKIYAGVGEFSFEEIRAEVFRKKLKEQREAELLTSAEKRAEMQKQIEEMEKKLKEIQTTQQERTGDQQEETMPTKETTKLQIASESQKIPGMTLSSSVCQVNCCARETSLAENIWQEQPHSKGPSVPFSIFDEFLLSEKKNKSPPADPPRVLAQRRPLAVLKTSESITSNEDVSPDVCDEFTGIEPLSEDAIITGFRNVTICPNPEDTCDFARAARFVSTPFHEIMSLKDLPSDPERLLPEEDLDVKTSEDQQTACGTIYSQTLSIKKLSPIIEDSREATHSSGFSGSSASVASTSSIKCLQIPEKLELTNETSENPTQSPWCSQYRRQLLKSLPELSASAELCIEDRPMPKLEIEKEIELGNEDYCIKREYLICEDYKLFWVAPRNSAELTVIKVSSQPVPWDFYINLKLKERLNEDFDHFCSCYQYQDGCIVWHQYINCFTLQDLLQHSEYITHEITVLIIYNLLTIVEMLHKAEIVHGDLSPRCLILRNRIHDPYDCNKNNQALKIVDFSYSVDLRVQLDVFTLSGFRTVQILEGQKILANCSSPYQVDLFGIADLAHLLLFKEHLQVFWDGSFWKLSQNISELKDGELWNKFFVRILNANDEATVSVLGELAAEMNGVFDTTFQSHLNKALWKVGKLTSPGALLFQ
Chain of UniProt P49589 (P49589 whole entry, looked up): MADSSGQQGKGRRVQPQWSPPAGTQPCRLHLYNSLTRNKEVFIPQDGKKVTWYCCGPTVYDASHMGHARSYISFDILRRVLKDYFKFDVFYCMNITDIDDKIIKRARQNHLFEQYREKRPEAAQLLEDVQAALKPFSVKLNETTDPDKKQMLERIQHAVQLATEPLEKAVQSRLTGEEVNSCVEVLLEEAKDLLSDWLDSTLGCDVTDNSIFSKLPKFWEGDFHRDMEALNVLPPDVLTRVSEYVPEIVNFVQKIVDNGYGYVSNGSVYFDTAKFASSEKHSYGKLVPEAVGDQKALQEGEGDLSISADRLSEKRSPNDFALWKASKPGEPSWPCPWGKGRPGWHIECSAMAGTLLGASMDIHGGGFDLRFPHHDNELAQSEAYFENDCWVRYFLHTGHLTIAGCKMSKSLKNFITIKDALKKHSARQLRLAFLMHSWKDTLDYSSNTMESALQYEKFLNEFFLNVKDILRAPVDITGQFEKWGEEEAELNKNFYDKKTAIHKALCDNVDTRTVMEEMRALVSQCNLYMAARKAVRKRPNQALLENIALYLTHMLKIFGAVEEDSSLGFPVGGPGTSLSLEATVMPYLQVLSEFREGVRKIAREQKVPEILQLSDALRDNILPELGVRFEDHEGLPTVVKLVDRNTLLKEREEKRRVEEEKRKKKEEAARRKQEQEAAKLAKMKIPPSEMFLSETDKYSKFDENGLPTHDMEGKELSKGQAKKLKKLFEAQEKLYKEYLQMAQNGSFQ
Chain of UniProt Q96B23 (Q96B23 whole entry, looked up): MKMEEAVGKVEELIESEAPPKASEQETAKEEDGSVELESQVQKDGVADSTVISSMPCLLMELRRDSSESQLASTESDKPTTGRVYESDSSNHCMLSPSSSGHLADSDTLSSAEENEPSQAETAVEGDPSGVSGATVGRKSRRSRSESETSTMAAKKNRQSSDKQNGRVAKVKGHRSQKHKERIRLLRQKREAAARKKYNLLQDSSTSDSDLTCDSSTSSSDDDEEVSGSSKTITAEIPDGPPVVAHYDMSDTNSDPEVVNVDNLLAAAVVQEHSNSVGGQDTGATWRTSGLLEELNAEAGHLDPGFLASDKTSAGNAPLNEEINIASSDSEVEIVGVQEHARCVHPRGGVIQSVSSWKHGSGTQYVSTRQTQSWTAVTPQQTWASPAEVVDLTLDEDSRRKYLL

Target | log2 fold change (ibrutinib) | log2 fold change [1] | log2 fold change (ralimetinib) | log2 fold change [2] | log2 fold change [3] | log2 fold change [4] | log2 fold change [5] | log2 fold change [6] | log2 fold change [7] | log2 fold change [8]
CDC16 (UniProt Q13042) | 0.02 | 0.019 | 0.025 | -0.022 | 0.012 | -0.006 | 0.04 | -0.029 | -0.005 | 0.025
BMS1 (UniProt Q14692) | 0.095 | 0.018 | 0.018 | -0.041 | -0.008 | -0.011 | 0.007 | 0.049 | 0.034 | 0.032
CCDC32 isoform 2 (UniProt Q9BV29) | 0.276 (active) | 0.026 | -0.005 | 0 | 0.047 | -0.017 | -0.03 | 0.051 | 0.028 | 0.03
C18orf25 (UniProt Q96B23) | 0.114 | 0.026 | 0 | -0.276 (active) | -0.038 | 0.073 | -0.008 | 0.04 | -0.091 | -0.065
BUB1B isoform 3 (UniProt O60566) | 0.035 | -0.007 | 0.001 | 0.021 | 0.003 | -0.001 | 0.004 | -0.028 | 0.003 | 0.001
CDC40 (UniProt O60508) | 0.02 | 0.034 | -0.219 (active) | 0.016 | -0.115 | 0.084 | -0.019 | 0.056 | 0.136 | -0.028
BCKDHB (UniProt P21953) | -0.102 | 0.025 | 0.003 | -0.01 | -0.037 | 0.016 | -0.022 | -0.078 | 0.071 | 0.024
CCDC47 (UniProt Q96A33) | 0 | 0.002 | 0.01 | -0.063 | -0.042 | 0.044 | -0.002 | 0.041 | 0.045 | -0.013
CASP7 isoform 3 (UniProt P55210) | 0 | 0.125 | -0.118 | -0.012 | -0.123 | -0.029 | -0.161 | 0.043 | -0.124 | -0.052
CHCHD4 isoform 2 (UniProt Q8N4Q1) | 0.076 | -0.041 | 0.034 | -0.091 | -0.015 | 0.076 | 0.002 | 0.039 | 0 | 0.013
CCDC25 (UniProt Q86WR0) | 0.023 | -0.006 | -0.018 | -0.013 | 0.017 | -0.042 | -0.022 | 0.03 | -0.002 | 0
CAMK2B (UniProt Q13554) | 0.092 | 0.023 | 0.028 | 0.045 | 0.075 | -0.035 | -0.018 | -0.005 | 0.046 | -0.032
CASP3 (UniProt P42574) | 0.028 | -0.004 | 0.009 | 0.012 | -0.048 | -0.047 | -0.026 | 0.025 | -0.02 | -0.01
CARS isoform 3 (UniProt P49589) | -0.012 | 0.015 | -0.016 | 0.033 | -0.016 | -0.001 | 0.015 | -0.032 | 0.009 | 0.016
CDAN1 (UniProt Q8IWY9) | 0.035 | -0.004 | 0 | -0.029 | -0.02 | -0.001 | -0.023 | 0.035 | 0.056 | -0.008
ATG4B (UniProt Q9Y4P1) | 0.037 | 0.021 | 0.016 | -0.028 | -0.019 | -0.014 | 0.033 | 0.005 | 0.046 | 0.013
CDK1 (UniProt P06493) | -0.071 | 0.433 (active) | 0.018 | -0.037 | -0.026 | -0.029 | 0.01 | 0.033 | 0.011 | 0

Target | log2 fold change (ibrutinib) | log2 fold change [1] | log2 fold change (ralimetinib) | log2 fold change [2] | log2 fold change [3] | log2 fold change [4] | log2 fold change [5] | log2 fold change [6] | log2 fold change [7] | log2 fold change [8]
ATP9B (UniProt O43861) | -0.156 | 0.08 | -0.044 | -0.053 | -0.021 | 0.225 | 0.049 | 0 | 0.079 | -0.054
CDK5RAP2 (UniProt Q96SN8) | -0.022 | 0.268 (active) | -0.006 | 0.01 | -0.019 | -0.001 | -0.044 | -0.007 | 0.003 | 0.067
CENPQ (UniProt Q7L2Z9) | 0.009 | 0.162 | 0.029 | -0.002 | 0.005 | 0.097 | -0.153 | -0.057 | -0.075 | 0.013
BUD23 isoform 3 (UniProt O43709) | -0.017 | -0.007 | 0.089 | -0.002 | -0.064 | -0.004 | 0.119 | -0.056 | -0.023 | -0.001
ATAD1 (UniProt Q8NBU5) | 0 | 0.008 | 0.245 | -0.059 | 0.016 | -0.165 | -0.059 | -0.003 | -0.01 | 0.03
CCNA2 (UniProt P20248) | 0.005 | 0.16 | -0.003 | -0.013 | 0.022 | 0.003 | 0.008 | 0.047 | 0.007 | -0.029
BTAF1 (UniProt O14981) | -0.016 | -0.003 | 0.01 | -0.008 | 0.003 | 0.018 | 0.023 | 0 | 0.025 | -0.012
CDK16 isoform 2 (UniProt Q00536) | 0.025 | 0.28 | 0.016 | 0.009 | -0.089 | -0.023 | -0.007 | -0.037 | -0.024 | -0.141
CARD9 (UniProt Q9H257) | -0.034 | 0.037 | 0.014 | -0.029 | 0.019 | -0.022 | -0.027 | -0.005 | -0.008 | -0.038
CCDC186 (UniProt Q7Z3E2) | 0.024 | -0.025 | -0.001 | -0.056 | -0.086 | 0.006 | 0.021 | -0.016 | 0 | -0.023
C3orf33 (UniProt Q6P1S2) | -0.045 | -0.084 | 0.17 | 0.012 | -0.001 | 0.046 | -0.031 | 0.117 | -0.205 | 0.008
BRD2 isoform 2 (UniProt P25440) | 0.074 | -0.041 | -0.056 | 0.021 | 0.26 | -0.025 | 0.008 | 0.056 | 0.049 | 0.105
CELF2 isoform 3 (UniProt O95319) | -0.016 | 0.062 | -0.019 | -0.015 | 0.001 | 0.025 | 0.01 | -0.413 (active) | 0.018 | 0.014
CHAC2 (UniProt Q8WUX2) | -0.064 | -0.014 | -0.01 | 0.043 | -0.118 | -0.026 | -0.048 | -0.016 | 0.017 | -0.031
CASP6 (UniProt P55212) | -0.029 | 0.034 | 0.074 | 0.011 | -0.042 | -0.012 | 0.005 | -0.003 | -0.02 | -0.008
CCDC85B (UniProt Q15834) | 0.215 | -0.248 | -0.001 | 0.05 | 0.056 |  | 0.004 | -0.016 | -0.163 | 0.014
BRAT1 (UniProt Q6PJG6) | 0.002 | 0.013 | 0.005 | -0.038 | -0.001 | -0.028 | 0 | -0.006 | -0.015 | 0.019
